# The full list was thinned out, with the strongest signals kept by preference.
# B1: Gal 8 (Mus musculus), Q9JL15 (protein)
# chain: MGGSHHHHHHGMASMLSLNNLQNIIYNPIIPYVGTITEQLKPGSLIVIRGHVPKDSERFQVDFQLGNSLKPRADVAFHFNPHFKRSSCIVCNTLTQEKWGWEEITYDMPFRKEKSFEIVFMVLKNKFQVAVNGRHVLLYAHRISPEQIDTVGIYGKVNIHSIGFRFSSASALPHTLGDLQSMETSALGLTQINRENIQKPGKLQLSLPFEARLNASMGPGRTVVIKGEVNTNARSFNVDLVAGKTRDIALHLNPHLNVKAFVRNSFLQDAWGEEERNITCFPFSSGMYFEMIIYCDVREFKVAINGVHSLEYKHRFKDLSSIDTLSVDGDIRLLDVRSW
# Experiments:
# Experiment in all cases: glycan array binding signal (z-score within array); higher = stronger binding
# Conditions in all cases: glycan notation: IUPAC condensed, linker removed; mutation: R82H, R255H
# [1] = molecular target: Gal(b1-4)GlcNAc(b1-3)Gal(b1-4)GlcNAc(b1-3)[Gal(b1-4)GlcNAc(b1-3)Gal(b1-4)GlcNAc(b1-6)]GalNAc
# In short: (§1)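 Glycan array data came from 3228 arrays in the Consortium for Functional Glycomics database, and only arrays with an available protein sequence were kept. Glycan names were put into IUPAC-condensed notation, and columns mapping to the same glycan were averaged. The binding signal is a within-array Z-score, averaged across arrays of one protein sequence run at different concentrations or buffers and across linkers. A negative Z-score can be read as non-binding.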
# Gal4S(b1-4)GlcNAc = molecular target: Gal4S(b1-4)GlcNAc
# In short: as §1
# Gal6S(b1-3)GlcNAc6S = molecular target: Gal6S(b1-3)GlcNAc6S
# In short: as §1
# [2] = molecular target: GalNAc(a1-3)GalNAc(b1-3)Gal(a1-4)Gal(b1-4)Glc
# In short: as §1
# GalNAc(b1-3)GalNAc = molecular target: GalNAc(b1-3)GalNAc
# In short: as §1
# GalNAc(b1-4)GlcNAc = molecular target: GalNAc(b1-4)GlcNAc
# In short: as §1
# [3] = molecular target: GalNAc(b1-4)GlcNAc(b1-3)GalNAc(b1-4)GlcNAc
# In short: as §1
# [4] = molecular target: GlcA3S(b1-3)Gal(b1-4)GlcNAc(b1-3)Gal(b1-4)Glc
# In short: as §1
# [5] = molecular target: GlcNAc(b1-2)Man(a1-3)[GlcNAc(b1-4)][GlcNAc(b1-2)Man(a1-6)]Man(b1-4)GlcNAc(b1-4)[Fuc(a1-6)]GlcNAc
# In short: as §1
# [6] = molecular target: GlcNAc(b1-3)Gal(b1-4)GlcNAc(b1-3)Gal(b1-4)GlcNAc(b1-2)[GlcNAc(b1-3)Gal(b1-4)GlcNAc(b1-3)Gal(b1-4)GlcNAc(b1-6)]Man(a1-6)[GlcNAc(b1-3)Gal(b1-4)GlcNAc(b1-3)Gal(b1-4)GlcNAc(b1-2)Man(a1-3)]Man(b1-4)GlcNAc(b1-4)[Fuc(a1-6)]GlcNAc
# In short: as §1
# [7] = molecular target: GlcNAc(b1-3)Gal(b1-4)GlcNAc(b1-3)Gal(b1-4)GlcNAc(b1-3)Gal(b1-4)GlcNAc(b1-2)Man(a1-3)[GlcNAc(b1-3)Gal(b1-4)GlcNAc(b1-3)Gal(b1-4)GlcNAc(b1-3)Gal(b1-4)GlcNAc(b1-2)Man(a1-6)]Man(b1-4)GlcNAc(b1-4)GlcNAc
# In short: as §1
# [8] = molecular target: GlcNAc(b1-3)Gal(b1-4)GlcNAc(b1-3)Gal(b1-4)GlcNAc(b1-3)Gal(b1-4)GlcNAc(b1-2)[GlcNAc(b1-3)Gal(b1-4)GlcNAc(b1-3)Gal(b1-4)GlcNAc(b1-3)Gal(b1-4)GlcNAc(b1-6)]Man(a1-6)[GlcNAc(b1-3)Gal(b1-4)GlcNAc(b1-3)Gal(b1-4)GlcNAc(b1-3)Gal(b1-4)GlcNAc(b1-2)Man(a1-3)]Man(b1-4)GlcNAc(b1-4)[Fuc(a1-6)]GlcNAc
# In short: as §1
# [9] = molecular target: GlcNAc(b1-3)Gal(b1-4)GlcNAc(b1-3)Gal(b1-4)GlcNAc(b1-3)Gal(b1-4)GlcNAc(b1-3)Gal(b1-4)GlcNAc(b1-2)Man(a1-3)[GlcNAc(b1-3)Gal(b1-4)GlcNAc(b1-3)Gal(b1-4)GlcNAc(b1-3)Gal(b1-4)GlcNAc(b1-3)Gal(b1-4)GlcNAc(b1-2)Man(a1-6)]Man(b1-4)GlcNAc(b1-4)GlcNAc
# In short: as §1
# [10] = molecular target: GlcNAc(b1-3)Gal(b1-4)GlcNAc(b1-3)Gal(b1-4)GlcNAc(b1-3)Gal(b1-4)GlcNAc(b1-3)Gal(b1-4)GlcNAc(b1-2)Man(a1-3)[GlcNAc(b1-3)Gal(b1-4)GlcNAc(b1-3)Gal(b1-4)GlcNAc(b1-3)Gal(b1-4)GlcNAc(b1-3)Gal(b1-4)GlcNAc(b1-2)Man(a1-6)]Man(b1-4)GlcNAc(b1-4)[Fuc(a1-6)]GlcNAc
# In short: as §1
# [11] = molecular target: GlcNAc(b1-3)Gal(b1-4)GlcNAc(b1-3)Gal(b1-4)GlcNAc(b1-3)Gal(b1-4)GlcNAc(b1-3)Gal(b1-4)GlcNAc(b1-2)[GlcNAc(b1-3)Gal(b1-4)GlcNAc(b1-3)Gal(b1-4)GlcNAc(b1-3)Gal(b1-4)GlcNAc(b1-3)Gal(b1-4)GlcNAc(b1-6)]Man(a1-6)[GlcNAc(b1-3)Gal(b1-4)GlcNAc(b1-3)Gal(b1-4)GlcNAc(b1-3)Gal(b1-4)GlcNAc(b1-3)Gal(b1-4)GlcNAc(b1-2)Man(a1-3)]Man(b1-4)GlcNAc(b1-4)[Fuc(a1-6)]GlcNAc
# In short: as §1
# [12] = molecular target: GlcNAc(b1-3)Gal(b1-4)GlcNAc(b1-6)[Gal(b1-3)]GalNAc
# In short: as §1
# [13] = molecular target: GlcNAc(b1-4)GlcNAc(b1-4)GlcNAc
# In short: as §1
# [14] = molecular target: Man(a1-2)Man(a1-6)[Man(a1-3)]Man(a1-6)[Man(a1-2)Man(a1-2)Man(a1-3)]Man
# In short: as §1
# Man(a1-3)[Man(a1-6)]Man = molecular target: Man(a1-3)[Man(a1-6)]Man
# In short: as §1
# [15] = molecular target: Man(a1-3)[Man(a1-6)]Man(a1-6)[Man(a1-2)Man(a1-3)]Man(b1-4)GlcNAc(b1-4)GlcNAc
# In short: as §1
# Neu5Ac(a2-3)Gal = molecular target: Neu5Ac(a2-3)Gal
# In short: as §1
# [16] = molecular target: Neu5Ac(a2-3)Gal(b1-3)GlcNAc
# In short: as §1
# [17] = molecular target: Neu5Ac(a2-3)Gal(b1-3)GlcNAc(b1-2)Man(a1-3)[Neu5Ac(a2-3)Gal(b1-3)GlcNAc(b1-2)Man(a1-6)]Man(b1-4)GlcNAc(b1-4)GlcNAc
# In short: as §1
# [18] = molecular target: Neu5Ac(a2-3)Gal(b1-4)GlcNAc(b1-3)Gal(b1-4)GlcNAc(b1-3)Gal(b1-4)GlcNAc
# In short: as §1
# [19] = molecular target: Neu5Ac(a2-3)Gal(b1-4)GlcNAc(b1-3)Gal(b1-4)GlcNAc(b1-3)[Neu5Ac(a2-3)Gal(b1-4)GlcNAc(b1-3)Gal(b1-4)GlcNAc(b1-6)]GalNAc
# In short: as §1
# [20] = molecular target: Neu5Ac(a2-6)Gal(b1-4)GlcNAc(b1-3)GalNAc
# In short: as §1
# [21] = molecular target: Neu5Ac(a2-6)Gal(b1-4)GlcNAc6S
# In short: as §1
# [22] = molecular target: Neu5Ac(a2-8)Neu5Ac(a2-3)[GalNAc(b1-4)]Gal(b1-4)Glc
# In short: as §1
binder,measurement,setting,value
B1,glycan array binding signal (z-score),[1],0.053
same,glycan array binding signal (z-score),Gal4S(b1-4)GlcNAc,-0.22
same,glycan array binding signal (z-score),Gal6S(b1-3)GlcNAc6S,-0.186
same,glycan array binding signal (z-score),[2],-0.214
same,glycan array binding signal (z-score),GalNAc(b1-3)GalNAc,-0.259
same,glycan array binding signal (z-score),GalNAc(b1-4)GlcNAc,-0.245
same,glycan array binding signal (z-score),[3],-0.271
same,glycan array binding signal (z-score),[4],-0.198
same,glycan array binding signal (z-score),[5],-0.278
same,glycan array binding signal (z-score),[6],5.44
same,glycan array binding signal (z-score),[7],4.25
same,glycan array binding signal (z-score),[8],4.84
same,glycan array binding signal (z-score),[9],7.01
same,glycan array binding signal (z-score),[10],6.24
same,glycan array binding signal (z-score),[11],6.71
same,glycan array binding signal (z-score),[12],-0.251
same,glycan array binding signal (z-score),[13],-0.255
same,glycan array binding signal (z-score),[14],-0.276
same,glycan array binding signal (z-score),Man(a1-3)[Man(a1-6)]Man,-0.24
same,glycan array binding signal (z-score),[15],-0.246
same,glycan array binding signal (z-score),Neu5Ac(a2-3)Gal,-0.259
same,glycan array binding signal (z-score),[16],-0.217
same,glycan array binding signal (z-score),[17],0.022
same,glycan array binding signal (z-score),[18],-0.148
same,glycan array binding signal (z-score),[19],-0.255
same,glycan array binding signal (z-score),[20],-0.062
same,glycan array binding signal (z-score),[21],-0.2
same,glycan array binding signal (z-score),[22],-0.268

# Source: the supplement of paper PMC8728848
